The campaign covered roughly 360,000 compounds. About 2,400 (0.67%) were called active. Rule as the data show it: active = enhancement above about 30%; inactive = the rest. What follows is part of a selection rich in actives, with near analogues and random picks from the rest.
Target: Thyrotropin-releasing hormone receptor (Homo sapiens) (UniProt P34981)
Test: qHTS for Small Molecule Agonists and Allosteric Enhancers of Human TRH Receptor: Primary Screen for Enhancers; also: 0% is about no effect
Settings: TRHR cells, fluo-8 calcium fluorescence, EC20 TRH enhancement; at 2 µM; active compounds read high
In short: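 Enhancer read-out: after compound pinning and an initial kinetic agonist-mode read, an EC20 of TRH (10 nM final) was injected and fluo-8 calcium signal (Ex 480/Em 530) followed at 1 s/cycle for 100 cycles in TRHR-expressing cells.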

Sequence of Thyrotropin-releasing hormone receptor (Homo sapiens) (P34981 whole entry, looked up): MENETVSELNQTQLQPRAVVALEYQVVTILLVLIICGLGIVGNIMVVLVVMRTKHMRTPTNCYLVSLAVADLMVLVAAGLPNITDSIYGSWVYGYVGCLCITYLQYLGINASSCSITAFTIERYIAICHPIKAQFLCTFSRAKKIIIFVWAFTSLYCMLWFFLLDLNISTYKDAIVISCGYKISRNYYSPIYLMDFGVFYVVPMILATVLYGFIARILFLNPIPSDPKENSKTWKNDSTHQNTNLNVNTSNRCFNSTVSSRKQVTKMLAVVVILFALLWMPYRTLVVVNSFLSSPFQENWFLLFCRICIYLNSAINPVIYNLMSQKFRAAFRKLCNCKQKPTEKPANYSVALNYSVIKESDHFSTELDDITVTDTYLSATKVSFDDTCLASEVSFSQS

enhancement, inactive:
O=C(C1CCN(C2CCN(Cc3cccc4c3OCO4)CC2)CC1)N1CCOCC1 2.59%, CCN1CCC(N(Cc2ccc(F)cc2)C(=O)Nc2cc(C)ccc2C)CC1 10%, CCCOc1ccc(C(=O)Nc2ccc3oc(-c4cccc(Cl)c4Cl)nc3c2)cc1 -0.105%, COc1ccc2c(c1)C=C(C(=O)NCc1cc(Br)ccc1OC)CO2 -3.71%, COc1cc(NC(=O)c2noc3c2CSc2ccccc2-3)cc(OC)c1OC 4.94%, Cc1ccc2nc(CN3CCN(S(=O)(=O)c4ccc(C)c(C)c4)CC3)oc2c1 0.582%, CCCOc1ccc(Cc2c(O)nc(N)[nH]c2=O)cc1C 5.99%, Cc1cccc(OCC(=O)N(Cc2ccc(C(C)C)cc2)Cc2ccco2)c1C 3.9%, Cc1cc(C)cc(Nc2ncnc3onc(-c4ccc(F)cc4)c23)c1 5.09%, CN(C)c1ccnc(Oc2ccc(F)cc2)c1C#N 4.36%, CC(=O)N1CCCc2cc(S(=O)(=O)N3CCC(C(=O)NCc4ccc(C)cc4)CC3)ccc21 4%, CCn1c(SCC(=O)N(C)C2CCS(=O)(=O)C2)nnc1-c1cccs1 (configuration not stated) 2.93%, Cc1cc(NS(=O)(=O)c2ccc(NC(=O)c3ccccc3C)cc2)nc(C)n1 10.7%, O=C(Cc1ccccc1)Nc1sc2c(c1C(=O)Nc1ccc(Br)cc1)CCC2 1%, CCOC(=O)N1CCC(NC(=O)c2cnn(-c3cccc(C)c3)c2C2CCN(C(=O)OC(C)(C)C)CC2)CC1 5.75%, COc1ccc2c(CNCCc3ccccc3C)c(C(=O)O)n(Cc3ccccc3C)c2c1 -16.3%, CCOCCCNC(=O)c1c(NC(=O)Cc2coc3ccc(C)cc23)sc2c1CCC2 -1.11%, O=C(NC1CCCCCCC1)c1cccs1 -1.69%, CC(C)(C)OC(=O)N1CCC(c2c(C(=O)NCc3ccccn3)cnn2-c2ccc(F)cc2)CC1 0.916%, Cc1ccc(-c2cnc(NCc3ccc(C(C)C)cc3)n2C)cc1 2.38%, CCOc1ccc(NC(=O)CSc2c3c(nc4ccccc24)CCCC3)cc1 -3.93%, COc1ccc(-c2nc3sc(CCNS(=O)(=O)c4ccc(F)c(C)c4)c(C)n3n2)cc1 -2.89%, CC1=CC(C)(C)N(C(=O)CSc2nccn2C)c2cc(C)ccc21 -7.93%, O=C(COC(=O)CSc1nnc(-c2ccc(Cl)cc2)o1)Nc1cc(Cl)cc(Cl)c1 -8.1%, CCOc1ccc(C2C(C(=O)Nc3ccc(Cl)cc3)=C(C)Nc3nc(C(F)(F)F)nn32)cc1 (configuration not stated) 10.8%, Cc1ccc(O)c(NC(=O)c2cc(-c3ccc(F)cc3)no2)c1 -8.05%, CCc1nc2ccccc2c(C(=O)OC2CCCCC2=O)c1C (configuration not stated) -2.51%, CSc1nc(=O)c2c(n1C)NC(=O)CC2c1ccccc1OC(C)C (configuration not stated) 1.92%, CCOc1ccc(CCNC(=O)c2ccc3c(c2)sc2nc(-c4ccc(F)cc4)cn23)cc1OCC 0.915%, COc1cc(C(=O)N(Cc2ccc(C(C)C)cc2)C2CCS(=O)(=O)C2)cc(OC)c1OC (configuration not stated) -5.35%, Cc1cc2c(s1)c1cnn(Cc3cc(F)c(Cl)cc3Cl)c(=O)c1n2C -6.51%, CSc1ccc(S(=O)(=O)N2CCC(C(=O)NCc3ccncc3)CC2)cc1 0.598%, Cn1c(C(=O)N2CCCC(C(=O)NCc3ccccc3)C2)cc2sccc21 (configuration not stated) 4.18%, CCn1c2ccccc2c2nnc(SCC(=O)O)nc21 -1.5%, Cc1nnc(N2CCCC(C(=O)NCCN(C)C)C2)c2nn(-c3ccccc3)c(C)c12 (configuration not stated) 1.94%, N#Cc1ncc(C(F)(F)F)cc1Oc1cccnc1 -3.06%, Cc1ccccc1-c1nc2cc(NC(=O)c3cccc(OCCC(C)C)c3)ccc2o1 -6.29%, COC(=O)c1c(NC(=O)c2ccc(Cl)c(Cl)c2)sc2c1CCCC2 12.7%, CCOC(=O)c1ccc(NC(=O)c2ncn(-c3ccccc3)n2)cc1 -1.95%, CC(C)Cn1c(N)c(C(=O)COC(=O)CN2C(=O)C3CC=CCC3C2=O)c(=O)n(C)c1=O (configuration not stated) 0.142%, COC(=O)c1cnc(N2CCN(c3ccccc3OC)CC2)c2ccccc12 -10.4%, CCS(=O)(=O)c1nc(S(=O)(=O)c2ccc(C)cc2)c(NCc2ccc(Cl)cc2)s1 0.719%, CC1CCN(C(=O)COC(=O)c2cc(=O)[nH]c3ccccc23)CC1 -7.78%, CCn1c(CN2CCC(C)CC2)nc2cc(NC(=O)c3ccccc3[N+](=O)[O-])ccc21 3.72%, CCOc1ccccc1NC(=O)COc1ccc(S(=O)(=O)N2CCCC2)cc1 19.7%, CCCCn1c(=N)c(S(=O)(=O)c2ccccc2)cc2c(=O)n3cccc(C)c3nc21 1.28%, COc1cccc(C2/C(=C(/O)c3ccncc3)C(=O)C(=O)N2CCCN(C)C)c1 (configuration not stated) 5.69%, COc1ccc(-n2nc(C(=O)NCCc3ccc(Cl)cc3)c3c4ccccc4n(C)c3c2=O)cc1Cl -3.1%, O=C(NCCc1csc(-c2ccc(C(F)(F)F)cc2)n1)C(=O)Nc1ccc(F)c(Cl)c1 0.606%, Cc1cc(C)cc(NC(=O)Cn2nc(N3CCN(c4ccccc4)CC3)ccc2=O)c1 -3.13%, Cc1ccc(NC(=O)c2cn3c4c(ccc(Cl)c4c2=O)OC(C)C3)cc1C (configuration not stated) 6.65%, O=C(c1ccc2ccccc2n1)N1CCN(c2ccccc2Cl)CC1 2.59%, C/C(=N\NC(=O)c1cccc([N+](=O)[O-])c1)c1cccnc1 3.55%, CCCn1c2ccccc2c2cnn(CC(=O)N(CC)c3cc(C)ccc3C)c(=O)c21 -3.36%, O=C(CSc1ncc(CO)n1Cc1ccc(F)cc1)NCc1ccco1 -2.31%, CCCNc1ncnc2c1c(-c1ccccc1)cn2-c1ccc(OCC)cc1 -5.52%, CCNC(=O)c1ccc(OCC(=O)Nc2ccc(F)cc2)c(OC)c1 13.5%, O=C(CSc1nnc(CNC(=O)c2ccccc2)n1-c1ccc(F)cc1)Nc1ccccc1F 1.22%, COc1ccc(NC(=O)CC2SC(N3CCCCC3)=NC2=O)cc1OC (configuration not stated) 1.49%, COc1cccc(-c2cc(C(=O)Nc3ccc(C)cc3)[nH]n2)c1 -0.168%, Cc1ccc(NC(=O)CN2c3ccccc3S(=O)(=O)c3ccccc32)cc1F 10.5%, CC(C)C[C@H](NC(=O)NCCc1ccc(Cl)cc1)C(=O)O -5.99%, Cc1ccc(Cn2c(CCCNC(=O)C3CCCCC3)nc3ccccc32)cc1 -17%, CCN(CC)c1ccc(C2C(C(N)=O)=C(C)Nc3nc(SCc4ccccc4)nn32)cc1 (configuration not stated) 3.72%, CCOC(=O)C1=C(O)/C(=C/c2ccc(OCC(=O)Nc3ccc(C)cc3)cc2)N=C1C -0.756%, Cc1c(C(=O)N(C)C)sc2c1c(=O)n(-c1ccc(F)cc1)c(=O)n2CC(=O)N(C)c1ccccc1 -2.28%, COc1ccc(CCN2C(=O)c3oc4cc(C)cc(C)c4c(=O)c3C2c2ccccc2F)cc1OC (configuration not stated) -0.372%, COc1ccc(-c2cc(-c3ccccc3)nc3c2COc2ccc(Cl)cc2-3)cc1 2.02%, Cc1ccc(-n2nc(CO)c(C(=O)NCCc3ccccc3)n2)cc1 -1.1%, O=C(CNC(=O)Cc1ccccc1)NCC(=O)OCC(=O)c1ccccc1Cl -4.65%, COCC(C)NS(=O)(=O)c1ccc(N2CCCCS2(=O)=O)cc1 (configuration not stated) 6.76%, CC1=NCCN1S(=O)(=O)c1cccc([N+](=O)[O-])c1 18.4%, COc1cc(OC)c(NC(=O)c2c3c(nn2C)-c2ccccc2SC3)cc1Cl 2.77%, CCOC(=O)C1CCC(CN(Cc2ccc(OC)cc2)S(=O)(=O)c2ccc(F)c(C(=O)Nc3cc(C)ccc3C)c2)CC1 (configuration not stated) -3.18%, S=C(Nc1ccc(Br)cc1Cl)NC1CCN(Cc2ccccc2)CC1 1.92%, COc1ccc(CCNC(=O)CCc2ccccc2O)cc1OC -5.5%, CCc1nn(CC(=O)N2CCN(c3cccc(C(F)(F)F)c3)CC2)c(=O)c2cc3occc3n12 6.05%, Cc1ccc(-c2nc(SCc3ccc(Br)cc3)n3[nH]c(=O)cc3n2)cc1 -0.363%, COc1ccc(CCNC(=O)C2CCCN(Cc3nc(-c4cccc(Cl)c4)oc3C)C2)cc1OC (configuration not stated) -8.38%, CCOc1ccc(NC(=O)COc2ccc(C(=O)N3CCC(C(N)=O)CC3)cc2OC)cc1 1.2%, O=C(Cn1c(=O)nc(-c2ccccc2)c2cc(Cl)ccc21)NCc1ccc(Cl)cc1 10.8%, COc1cc2nc(NCC(C)c3ccccc3)n3nc(-c4ccccc4)nc3c2cc1OC (configuration not stated) 15.5%

enhancement, active:
O=c1[nH]c2cccnc2n(CCNc2ncc(C(F)(F)F)cc2Cl)c1=O 48.4%, CC(=O)N1CCN(CC(=O)Nc2ccc(C)c(F)c2)CC1 47.8%, COc1ccc(C2CC(=O)Nc3sc(=N)c4c(N)c(C#N)c(N)nc4c32)cc1OC (configuration not stated) 33.8%, O=C(NCc1ccncc1)C1CCCN(S(=O)(=O)c2ccc(Br)cc2)C1 (configuration not stated) 30.7%, CC(C)c1nnc(NC(=O)CCC(=O)N2CCN(c3cccc(Cl)c3)CC2)s1 44.3%, CCOC(=O)c1ccc(COC(=O)CCc2nc(-c3ccccc3)c(-c3ccccc3)o2)cc1 31.7%, O=C(NCc1cccs1)c1cc(-c2ccccn2)nc2ccc(Br)cc12 30.5%, Cc1nn(C)cc1N1C(=O)c2cccc3c(N)ccc(c23)C1=O 30%, CCOc1ncccc1C(=O)OCC(=O)N1c2ccccc2CC1C (configuration not stated) 156%, CCc1ccc(/C=C2\SC(N3CCOCC3)=NC2=O)cc1 38.7%, CC1=CC(C)(C)N(C(=O)CSc2nnc(-c3ccccc3)o2)c2ccc(C)cc21 35.8%, Cc1ccc(S(=O)(=O)N2CCN(C)CC2)cc1 33.6%, CC(=O)c1cc(NC(=O)c2ccccc2)c(=O)oc1/C=C/N(C)C 31.6%, CC1=C(C)CC(C(=O)NC(C)CCc2ccccc2)C(C(=O)O)C1 (configuration not stated) 46.8%, CCCOc1ccc(Cc2c(O)nc(SC)[nH]c2=O)cc1C 40.1%, c1cnc(N2CCN(c3ccc4ccccc4n3)CC2)nc1 45.5%, O=C(CCl)NNc1nc(-c2ccccc2)c2cc(Cl)ccc2n1 32.4%, CN1CCN(S(=O)(=O)c2ccc(N3CCN(S(=O)(=O)c4cccs4)CC3)nc2)CC1 39.6%, NS(=O)(=O)c1cccc(NC(=O)CSc2nc3ccccc3n2-c2ccccc2)c1 41.7%, CC(NC(=O)c1ccc(N2CCNCC2)c([N+](=O)[O-])c1)C12CC3CC(CC(C3)C1)C2 (configuration not stated) 31.1%
